In PubChem BioAssay AID1159580 (chemical genetic matrix, 2015):
Hit rate of the full screen: of about 5,500 compounds, about 2,000 (36%) were called active. Another 18% or so got no clear call; they are omitted. Some of the results follow. Unmarked numbers belong to inactive results. No stated cut-off is given here; in the data, active means normalized growth mostly below about 0.91 (no sharp cut-off); inconclusive means no clear call, values can overlap the other calls; inactive means mostly above about 0.92.

Assay: chemical genetic growth profiling, strain panel (AID 1159580);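 further: tested at 20 µM; growth read once vehicle control cultures reached saturation at 30 °C; 1 = growth at the plate median or of vehicle wells; lower values mean less growth of the strain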
Settings: S. cerevisiae deletion strains, growth OD
[1] = locus YAL040C, strain CLN3, hits give low values
[2] = locus YCL061C, strain MRC1 (second series), hits give low values
[3] = locus YDR363W, strain ESC2, hits give low values
[4] = locus YER002W, strain NOP16, hits give low values
[5] = locus YJR075W, strain HOC1, hits give low values
[6] = locus YMR263W, strain SAP30, hits give low values
[7] = locus YNL175C, strain NOP13, hits give low values
[8] = locus YNL197C, strain WHI3, hits give low values
[9] = locus YNL224C, strain SQS1, hits give low values
[10] = locus YOR083W, strain WHI5 (second series), hits give low values
[11] = locus YPL055C, strain LGE1, hits give low values
[12] = locus YGR229C, strain SMI1, hits give low values
[13] = locus YNL322C, strain KRE1, hits give low values

Compound | normalized growth (locus YAL013W, strain DEP1, hits give low values) | normalized growth [1] | normalized growth [2] | normalized growth [3] | normalized growth [4] | normalized growth [5] | normalized growth [6] | normalized growth [7] | normalized growth [8] | normalized growth [9] | normalized growth [10] | normalized growth [11] | normalized growth [12] | normalized growth [13] | normalized growth (locus YPL241C, strain CIN2, hits give low values) | normalized growth (locus YDR150W, strain NUM1, hits give low values) | normalized growth (locus YGR078C, strain PAC10, hits give low values) | normalized growth (locus YMR307W, strain GAS1, hits give low values) | normalized growth (locus YNL153C, strain GIM3, hits give low values)
c1ccc(CCCN2CCN(CCOC(c3ccccc3)c3ccccc3)CC2)cc1 | 0.977 | 0.967 | 0.932 (active) | 0.941 | 0.998 | 0.93 | 0.992 | 0.996 | 0.991 | 1.02 | 0.881 | 0.95 | – | – | – | – | – | – | –
Fc1ccc(C(OCCCc2cnc[nH]2)c2ccc(F)cc2)cc1 | – | 1.01 | 1 | 0.979 | 1.04 | – | 1.01 | 1.01 | 1.01 | 1.02 | 1.03 | – | 1.02 | 1.03 | 1.01 | – | – | – | –
Fc1ccc(C(OCCN2CCN(CCCc3ccccc3)CC2)c2ccc(F)cc2)cc1 | – | 1.02 | 0.881 (active) | 0.851 (active) | 1.06 | 0.797 (active) | 0.997 | 0.972 | 1.08 | 1.05 | 0.903 | 0.583 (active) | 0.0957 (active) | 0.705 (active) | – | 0.78 (active) | 0.868 (active) | 0.891 (active) | 0.661 (active)
